# KB-V1 MDR tox = kills drug-selected multidrug resistant KB-V1 cells. KB-V1 MDR cells viability, CellTiter-Glo, 72 h. Potency, µM (top dose mostly 46.1 µM), actives largely listed as cytotoxic. 400,000 compounds, 3.4% hits; also: potency is read from the fitted curve at half-maximal effect; % is scaled to controls: 0 for no effect and ±100 for the full control effect; nearly all actives have a fitted effect of over 60% in size
#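 qHTS viability screen in drug-selected KB-V1 MDR cells: 72 h compound treatment at 37 degrees C, ATP luminescence end point.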
# MCF10A rereplic = induces DNA re-replication in MCF 10a normal breast cells; 350,000 compounds, 2.9% hits; AID 624296; MCF 10A DNA re-replication, Hoechst nuclear intensity, 48 h; Potency, µM (titrated, usually from 46.1 µM), inactives show at the highest dose activity, positive = re-replication, usual class: activators; also: potency is read from the fitted curve at half-maximal effect; % of control where 0% means no effect; nearly all actives have a fitted effect of over 50% in size
# KB-3-1 cytotox = KB-3-1 parental cell cytotoxicity; KB-3-1 viability, CellTiter-Glo ATP luminescence, 72 h; Potency, µM (doses to about 46.1 µM), usual class: cytotoxic; 400,000 compounds, 1.4% hits; AID 1347075; also: potency is read from the fitted curve at half-maximal effect; % is scaled to controls: 0 for no effect and ±100 for the full control effect; nearly all actives have a fitted effect of over 60% in size
#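 Luminescent ATP read-out (CellTiter-Glo) measures survival of drug-naive KB-3-1 cells after 72 h compound exposure at 37 °C. Titration series was screened from lowest to highest concentration, with DMSO vehicle plates as background controls.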
# SW480 rereplic = induces DNA re-replication in SW480 colon adenocarcinoma cells | 340,000 compounds, 1.8% hits | SW480 DNA re-replication, Hoechst DNA content imaging, 48 h | Potency, µM (series often up to 46.1 µM), for the others: top-dose re-replication activation, hits mostly activators | AID 624297; also: potency is read from the fitted curve at half-maximal effect; % of control where 0% means no effect; nearly all actives have a fitted effect of over 55% in size
#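 Treated cells incubate 48 hr (37 C, 5% CO2), are stained 40 min with Hoechst, and nuclear fluorescence is enumerated; a rise in nuclei with high DNA signal marks re-replication.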
# KCNH2 3.1 inh = KCNH2 3.1 (human) potassium channel inhibition; AID 720553; 340,000 compounds, 0.95% hits; U2OS KCNH2 3.1, thallium flux FluxOr; active compounds read low; activity change, % (tested at about 1.8 µM);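 active = maximum activity change below -70%; inconclusive = maximum activity change from -70% to -50%; inactive = maximum activity change above -50%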;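 also: thallium influx rate constant from kinetic fluorescence after stimulation buffer; % is scaled to controls: 0 for no effect and ±100 for the full control effect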
#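 Normalized rate constant (relative to positive and negative DMSO controls) derived from a 2 min kinetic fluorescence read after stimulation; U2OS cells expressing the 3.1 isoform via virus at 1.77 x 10^8 /mL.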
# hERG WT inh = KCNH2 (human, wildtype) channel inhibition | U2OS, BacMam KCNH2, thallium flux FluxOr; active compounds read low | activity change, % at 1.84 µM | 340,000 compounds, 0.37% hits | AID 720551;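 active = maximum activity change below -70%; inconclusive = maximum activity change between -70% and -50%; inactive = maximum activity change above -50%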; also: % is scaled to controls: 0 for no effect and ±100 for the full control effect
#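 U2OS cells transduced with wild-type KCNH2 virus are loaded with FluxOr dye for 45 min, and thallium flux is measured in kinetic reads before and after stimulation buffer. Rate constants are normalized to DMSO controls.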
# Starred values were filed as active, the others as inactive; i = inactive; u = inconclusive; x = no result shown; ! = a repeat was not active; [ ] = another dose, or the depositor's remark. Most compounds without a hit are left out; they make up all but 7.6% or so of the library. Unless noted, calls follow the shape of the dose curve; as a rule, active = well fitted curve in the direction sought with a large enough effect; inconclusive = small, poorly fitted or top-dose-only effect, or another doubt; inactive = no such curve, though single readings can be large; an effect the other way counts as inactive or inconclusive.
SMILES,KB-V1 MDR tox,MCF10A rereplic,KB-3-1 cytotox,SW480 rereplic,KCNH2 3.1 inh,hERG WT inh
O=C(Nc1ccccc1-c1nnn(CC(=O)N2CCCc3ccccc32)n1)c1ccc(Cl)cc1,i,9.8%,i,18.8%,-3.9,4.1
COc1ccccc1CNC(=O)C(=O)NCC1CCCN1S(=O)(=O)c1cc(C)ccc1C (stereo not drawn),i,x,i,x,-8.0,8.0
O=C(Cn1c(-c2ccccc2)c[n+]2ccsc12)c1ccc([N+](=O)[O-])cc1,i,18.4%,20.6µM*,4.3%,-30.4,-10.8
CCOC(=O)c1c(C)[nH]c(C)c1C(=O)COC(=O)c1cccc(C)c1O,16.4µM*,u,i,5.2%,22.0,2.1
CCOC(=O)C1(Cc2cccc(F)c2)CCN(Cc2nc(CC)[nH]c2C)CC1,i,12.6µM*,i,5.8µM*,8.9,-4.5
COC(C/C=C\[C@H](O)[C@H](C)OCc1ccccc1)OC,u,-19.2%,i,0.3%,14.8,-21.4
O=C(CN1CCN(S(=O)(=O)c2ccc(F)cc2)CC1)Nc1ccccc1C(=O)NC1CC1,u,6.8%,u,-3.4%,-37.7,-1.8
Cc1ccccc1C1=NC(C(F)(F)F)(C(F)(F)F)c2c(n(C)c(=O)n(C)c2=O)N1,16.4µM*,7.5%,u,-7.0%,12.7,-1.4
CCCCNC(=S)NNC(=O)c1ccco1,i,10.6%,i,u,-3.4,-11.3
O=C(CSCC(=O)N1CCN(c2ccccc2)CC1)Nc1nc(-c2ccc(Cl)s2)cs1,i,20.2%,i,-1.8%,-1.4,3.2
Cc1c(CNC2CCCCC2)c(C(=O)O)c(C)n1Cc1ccc(F)cc1,u,x,i,x,x,x
CN(C)S(=O)(=O)c1cccc(NC(=O)COC(=O)c2c[nH]c(=O)[nH]c2=O)c1,i,-4.8%,i,-8.5%,2.6,-1.2
O=C(/C=C\c1ccco1)Nc1cc([N+](=O)[O-])ccc1F,1.16µM*,u,4.11µM*,0.581µM*,7.4,1.3
CCOc1ccc(Nc2ccc(S(=O)(=O)N3CCOCC3)cc2[N+](=O)[O-])cc1,u,x,i,x,2.8,3.5
O=C(CNC(=S)NC(=O)c1ccc(Cl)cc1)c1ccccc1,i,-28.5%,i,-31.6%,3.3,-0.9
Nc1c(C(=O)NCc2ccco2)c2nc3ccccc3nc2n1CCc1ccccc1,u,1.84µM*,i,7.31µM*,-9.8,x
COc1ccccc1-c1cc(C(=O)NCCc2ccccc2)no1,11.6µM*!,14.6µM*,u,u,-13.7,-10.7
CC(=O)c1c(C)[nH]c(C(=O)NCc2ccccc2Cl)c1C,23.1µM*,2.1%,i,-10.8%,9.2,12.2
O=C(/C=C/[C@H]1O[C@@H](n2cnc3c(NC(=O)c4ccccc4)ncnc32)[C@H](O)[C@@H]1O)NCCCc1ccccc1,i,x,i,x,x,x
CN1CCc2c(c3ccccc3n2Cc2ccccc2)C1,u,22.8%,u,u,-77.4*!,1.3
COc1ccc(NC(=O)COC(=O)Cc2ccccc2[N+](=O)[O-])cc1OC,i,-3.3%,i,-13.8%,28.7,1.5
C=CCSc1nc2ccccc2n1C(=O)/C=C/c1cc(OC)c(OC)c(OC)c1,u,3.26µM*,i,u,1.4,-11.7
COc1cccc(/C=N/NC(=O)CSc2ccccc2C)c1O,6.51µM*,u,u,u,-12.4,0.5
COc1cccc(C=NNC(=O)c2ccncc2)c1O,i,u,20.6µM*,u,12.5,-2.7
CCC(=O)Nc1nn(CC(C)C)c2nc3ccc(C)cc3cc12,i,u,i,18.4µM*,13.4,3.5
SMILES,KB-V1 MDR tox,MCF10A rereplic,KB-3-1 cytotox,SW480 rereplic,KCNH2 3.1 inh,hERG WT inh
COc1cccc(-c2noc(COc3ccc(C(C)(C)C)cc3)n2)c1,u,x,i,x,x,x
CCc1nnc(NC(=O)CC23CC4CC(CC(Br)(C4)C2)C3)s1,i,-2.7%,i,0.6%,-4.2,-2.5
COC(=O)c1c(NC(=O)CSc2ncn[nH]2)sc(C)c1C,20.6µM*,7.3%,i,0.1%,23.8,1.8
O=S(=O)(NCC(c1ccco1)N1CCOCC1)c1ccc(F)cc1 (stereo not drawn),i,x,i,x,x,x
Cc1ccc(S(=O)(=O)Nc2cc(-c3nn(C)c(=O)c4ccccc34)ccc2N2CCOCC2)cc1,i,u,i,16.4µM*,-26.8,-11.5
Cc1ccccc1OCCOC(=O)c1c(-c2ccccc2)noc1C,u,u,9.2µM*,9.2µM*,2.9,3.6
c1ccc(Cc2noc(CN3CCCN(C4Cc5ccccc5C4)CC3)n2)cc1,i,u,i,-53.0%[1.84 µM],u,-23.1
O=S1(=O)N[C@H](c2ccccc2)C[C@H](c2ccc(C(F)(F)F)cc2)O1,i,-13.7%,i,0.3%,13.7,-2.5
COc1cc(C)c(Cl)cc1S(=O)(=O)NCCc1c(C)[nH]c2ccccc12,i,x,i,x,x,x
Cc1ccc(C(=O)Nc2ncc3c(Cl)cccc3n2)cc1,18.4µM*,22.3%,u,u,-3.7,12.0
N#Cc1c(C(F)(F)F)cc(-c2ccccc2)[nH]c1=O,u,u,i,13.8%,-8.9,4.2
CCC(=O)NN1CCN(c2ccncc2S(=O)(=O)N2CCCCC2)CC1,i,-13.7%,i,-0.2%,-11.9,0.6
CC1(C(=O)NCc2ccccc2)Cc2c(-c3ccccc3)ccnc2O1 (stereo not drawn),u,x,20.6µM*,x,x,x
CS(=O)(=O)c1nc([N+](=O)[O-])nn1CCCc1ccccc1,u,4.61µM*,25.9µM*,-128.8%,2.9,8.7
Cc1ccc(S(=O)(=O)N2CCN(c3nc(-c4ccc(CN5CCOCC5)s4)nc4ccccc34)CC2)cc1,u,x,i,x,x,x
COc1ccccc1OCCn1c(=O)sc2ccccc21,14.6µM*,11.2%,i,3.7%,15.4,30.1
Cc1cc(N2CCOCC2)nc2ccc(NC(=S)NC(C)C)cc12,i,23.1µM*,i,-11.0%,10.8,11.1

# Bioassay records as filed in PubChem BioAssay.
